Records with an inconclusive call do not appear. Where a call stands in place of a potency, no number is given. The source made the active and inactive calls. Calls come from the whole dose curve; as a rule, active = well fitted cell-killing curve with a large enough effect; inconclusive = small, poorly fitted or top-dose-only effect, or effect the other way; inactive = no such curve, though single readings can be large or run the other way.
Test: Quantitative High-Throughput drug screen in 47 multiple myeloma cell lines against the NCATS MIPE library collection: KMS28PE_JCRB cell viability assay (AID 1918983); note: nearly all actives have a fitted effect of over 35% in size
Conditions: KMS28PE multiple myeloma viability, CellTiter-Glo ATP, 48 h; series mostly up to 45.8 µM
Summary of the method: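 MIPE 4.0 approved/investigational drugs; 500 cells/well; 48 h 37 °C humidified 5% CO2; CTG luminescence readout; DMSO = 100%, media = 0% viability.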
Potency is the fitted concentration of half-maximal effect.

| Structure (SMILES) | Potency |
| --- | --- |
| CC1C(=O)OC2C(O)C34C5CC(C(C)(C)C)C36C(OC(=O)C6O)OC4(C(=O)O5)C12O (centres undefined) | inactive |
| C[C@@H](NC(=O)c1ncnc(N)c1Cl)c1ncc(C(=O)Nc2cc(C(F)(F)F)c(Cl)cn2)s1 | 16.6 µM (active) |
| C[C@@H](O)[C@H]1C(=O)N2C(C(=O)OCOC(=O)C(C)(C)C)=C(SC3CN(C4=NCCS4)C3)[C@H](C)[C@H]12 | inactive |
| CN(C)CC[C@H](CSc1ccccc1)Nc1ccc(S(=O)(=O)NC(=O)c2ccc(N3CCN(Cc4ccccc4-c4ccc(Cl)cc4)CC3)cc2)cc1[N+](=O)[O-] | 1.48 µM (active) |
| C[C@@H]1C[C@H]2[C@@H]3CCC4=CC(=O)C=C[C@]4(C)[C@@]3(F)[C@@H](O)C[C@]2(C)[C@@]1(O)C(=O)CO | inactive |
| O=c1[nH]c(=O)n([C@H]2C[C@@H](O)[C@@H](CO)O2)cc1I | inactive |
| CON(C)C(=O)N1N=C(c2cc(F)ccc2F)S[C@]1(CCCN)c1ccccc1 | inactive |
| C[C@]12C=CC(=O)C=C1CC[C@@H]1[C@@H]2[C@@H](O)C[C@@]2(C)[C@@H]1CC[C@]2(O)C(=O)CO | inactive |
| CN1CCN2c3ncccc3Cc3ccccc3C2C1 (centres undefined) | inactive |
| CN1[C@H]2CC[C@H]1CC(OC(=O)c1c[nH]c3ccccc13)C2 (some centres undefined) | 9.35 µM (active) |
| Cc1cnc(-c2cc(N3CCN(C(=O)CCS(C)(=O)=O)CC3)ncc2Cl)c(C)c1 | inactive |
| CN[C@@H]1[C@@H](O)[C@@H](O[C@@H]2[C@@H](O)[C@H](O[C@H]3O[C@H](CN)[C@@H](O)[C@H](O)[C@@H]3O)[C@@H](N)C[C@@H]2NC(=O)[C@@H](O)CN)OC[C@]1(C)O | inactive |
| NC(=O)c1ccc(N(C(N)=O)c2c(F)cccc2F)nc1-c1ccc(F)cc1F | inactive |
| CCC[C@H](Nc1nc(-c2ccc(NC(=O)NCC)c(OC)c2)ncc1C)c1cccnc1 | 0.0148 µM (active) |
| NS(=O)(=O)c1cc(Cl)c(Cl)c(S(N)(=O)=O)c1 | inactive |
| CO[C@H]1/C=C\O[C@@]2(C)Oc3c(C)c(O)c4c(O)c(c(C=NN5CCN(C6CCCC6)CC5)c(O)c4c3C2=O)NC(=O)C(C)=CC=C[C@H](C)[C@H](O)[C@@H](C)[C@@H](O)[C@@H](C)[C@H](OC(C)=O)[C@H]1C | 0.418 µM (active) |
| CC(=O)NCCC(=O)N[C@@H](CCC(N)=O)C(=O)N[C@@H](CO)C(=O)N[C@@H](CCC(N)=O)C(=O)N[C@@H](CCC(N)=O)C(=O)N[C@H](C(=O)N[C@@H](Cc1ccccc1)C(=O)N[C@]1(C)CCCCCCC=CCCC[C@@](C)(C(=O)N[C@@H](CCC(N)=O)C(=O)N[C@@H](CC(N)=O)C(N)=O)NC(=O)[C@H](CC(C)C)NC(=O)[C@H](CC(C)C)NC(=O)[C@@H](CCCNC(=N)N)NC(=O)[C@H](Cc2c[nH]c3ccccc23)NC(=O)[C@H](CC(C)C)NC(=O)[C@H](CC(N)=O)NC1=O)[C@H](C)O | 18.7 µM (active) |
| CC1(C)[C@H]2CC[C@]3(C)[C@@H](C(=O)C=C4[C@@H]5C[C@@](C)(C(=O)O)CC[C@]5(C)CC[C@]43C)[C@@]2(C)CC[C@@H]1O | 18.7 µM (active) |
| CC[C@H](NC(=O)[C@H](C)NC)C(=O)N1C[C@@H](O)C[C@H]1Cc1c(-c2[nH]c3cc(F)ccc3c2C[C@H]2C[C@H](O)CN2C(=O)[C@H](CC)NC(=O)[C@H](C)NC)[nH]c2cc(F)ccc12 | inactive |
| COc1cc(C=CC(=O)O)ccc1O | inactive |
| Cc1ccc2c(=O)c3cccc(CC(=O)O)c3oc2c1C | inactive |
| O=C(NCCCCN1CCOCC1)c1cc2ccccc2o1 | inactive |
| Cc1[nH]c(C=C2C(=O)Nc3ccc(S(=O)(=O)N(C)c4cccc(Cl)c4)cc32)c(C)c1C(=O)N1CCN(C)CC1 | 23.5 µM (active) |
| N[C@@H](CC(=O)N1CCn2c(nnc2C(F)(F)F)C1)Cc1cc(F)c(F)cc1F | 9.35 µM (active) |
| O=C(Nc1ccc(OC(F)(F)F)cc1)c1sccc1NCc1ccnc2ccccc12 | 20.9 µM (active) |
| COc1ccnc(CS(=O)c2nc3ccc(OC(F)F)cc3[nH]2)c1OC (centres undefined) | inactive |
| CN1c2ccccc2C(=O)N2CCc3c([nH]c4ccccc34)C21 (centres undefined) | inactive |
| COc1cccc(OC)c1-c1cc(C(=O)NC2(C(=O)O)C3CC4CC(C3)CC2C4)nn1-c1ccnc2cc(Cl)ccc12 (centres undefined) | inactive |
| CCOC(=O)N1CCN([N+]([O-])=NOc2cc(ON=[N+]([O-])N3CCN(C(=O)OCC)CC3)c([N+](=O)[O-])cc2[N+](=O)[O-])CC1 | 5.9 µM (active) |
